Assay results published in PubChem BioAssay (Tox21).
Several values for one entry are separate records, joined by “and”; a condition that tells them apart may be missing. Equal entries are not always repeated. Inconclusive results are not listed. More than one record can exist for a structure, and the calls need not agree. Activity calls are given as the source filed them. Unless noted, calls follow the shape of the dose curve; as a rule, active = well fitted curve in the direction sought with a large enough effect in the repeat runs; inconclusive = weak or mixed curves; inactive = no such curve, though single readings can be large; an effect the other way counts as inactive or inconclusive.

Legend:
[1] = qHTS assay to identify small molecule antagonists of the glucocorticoid receptor (GR) signaling pathway - cell viability counter screen (AID 720693); also: nearly all actives have a fitted effect of over 55% in size
[2] = qHTS assay for identifying genotoxic compounds that show differential cytotoxicity against isogenic chicken DT40 cell lines with known DNA damage response pathways - wild type cell line (AID 743012); also: nearly all actives have a fitted effect of over 60% in size; also: potency is read from the fitted curve at half-maximal effect
Summary of the method: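 300 wt DT40 cells/well; cpd (DMSO) pintool-transferred after ~0.5 h at 37 C/5% CO2; 40 h incubation; CellTiter-Glo added, 30 min RT; luminescence read.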

[3] = qHTS assay for identifying genotoxic compounds that show differential cytotoxicity against isogenic chicken DT40 cell lines with known DNA damage response pathways - Rev3 mutant cell line (AID 743014); also: nearly all actives have a fitted effect of over 55% in size; also: potency is read from the fitted curve at half-maximal effect
[4] = qHTS assay for identifying genotoxic compounds that show differential cytotoxicity against isogenic chicken DT40 cell lines with known DNA damage response pathways - Rad54/Ku70 mutant cell line (AID 743015); also: nearly all actives have a fitted effect of over 60% in size; also: potency is read from the fitted curve at half-maximal effect
[5] = qHTS assay to identify small molecule antagonists of the androgen receptor (AR) signaling pathway - cell viability counter screen (AID 743033; also: nearly all actives have a fitted effect of over 45% in size)
[6] = target: Androgen receptor (Homo sapiens) (UniProt P10275); assay: qHTS assay to identify small molecule antagonists of the androgen receptor (AR) signaling pathway (AID 743035; active = well fitted inhibition curve with a large enough effect in the signal ratio in the repeat runs, not every such curve was filed as active; the % refers to the signal ratio)
Summary of the method: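 In this cell-based reporter screen, compounds were tested in concentration series against R1881-activated HEK293 cells expressing beta-lactamase under UAS control; after 16 h at 37C, FRET substrate was added and fluorescence read 2 h later.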

[7] = target: Androgen receptor (Homo sapiens) (UniProt P10275); assay: qHTS assay to identify small molecule agonists of the androgen receptor (AR) signaling pathway (AID 743036; active = well fitted activation curve with a large enough effect in the signal ratio in the repeat runs, with a control signal flat, not every such curve was filed as active; the % refers to the signal ratio)
Summary of the method: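 Reporter line: GeneBLAzer AR-UAS-bla-GripTite (HEK293). Steps: plate cells, 4 h rest, add compounds, 16 h at 37C, add LiveBLAzer B/G substrate, 2 h at RT, read fluorescence.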

[8] = target: Androgen receptor (Homo sapiens) (UniProt P10275); assay: qHTS assay to identify small molecule agonists of the androgen receptor (AR) signaling pathway using the MDA cell line (AID 743040; also: nearly all actives have a fitted effect of over 20% in size; also: potency is read from the fitted curve at half-maximal effect)
Summary of the method: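 Agonist activity is measured as luciferase luminescence in human MDA-kb2 cells whose MMTV reporter responds to both AR and GR. Compounds in DMSO incubate 16 h at 37C, 0% CO2, and ONE-Glo is read after 30 min.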

[9] = qHTS assay to identify small molecule antagonists of the androgen receptor (AR) signaling pathway using the MDA cell line - cell viability counter screen (AID 743041; also: nearly all actives have a fitted effect of over 45% in size)
Summary of the method: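 qHTS viability read-out; MDA-kb2 AR-luc; R1881-stimulated; 16 h exposure at 37C, 0% CO2; CellTiter-Fluor, 30 min; fluorescence intensity.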

[10] = target: Androgen receptor (Homo sapiens) (UniProt P10275); assay: qHTS assay to identify small molecule antagonists of the androgen receptor (AR) signaling pathway using the MDA cell line (AID 743042; also: nearly all actives have a fitted effect of over 55% in size; also: potency is read from the fitted curve at half-maximal effect)
Summary of the method: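 MDA-kb2 cells (human breast carcinoma, stably carrying an MMTV-luciferase reporter responsive to AR and GR) were plated at 3,000 cells/well and preincubated 5 hr at 37C, then given compound plus R1881 agonist for 16 h. ONE-Glo luminescence was read.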

[11] = qHTS assay to identify small molecule antagonists of the thyroid receptor (TR) signaling pathway - cell viability counter screen (AID 743064); also: nearly all actives have a fitted effect of over 50% in size; also: potency is read from the fitted curve at half-maximal effect
Summary of the method: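 Plate GH3.TRE-Luc cells; incubate 4 h at 37 °C; add compound, then T3 to 1 nM final; incubate 23.5 h; add CellTiter-Fluor; incubate 30 min at 37 °C, 5% CO2; read fluorescence.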

[12] = qHTS assay to identify small molecule antagonists of the thyroid receptor (TR) signaling pathway (AID 743065); also: nearly all actives have a fitted effect of over 55% in size; also: potency is read from the fitted curve at half-maximal effect
Summary of the method: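 GH3.TRE-Luc rat pituitary cells carrying two TR response elements driving luciferase were plated for 4 h, given compound plus 1 nM T3 (final), and incubated 23.5 h at 37 C. ONE-Glo luminescence measured reporter inhibition; CellTiter-Fluor fluorescence tracked cytotoxicity.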

[13] = test system: thyroid hormone receptor (rat, GH3 cells); assay: qHTS assay to identify small molecule agonists of the thyroid receptor (TR) signaling pathway (AID 743066; calls by dose curve)
[14] = target: Estrogen receptor (Homo sapiens) (UniProt P03372); assay: qHTS assay to identify small molecule antagonists of the estrogen receptor alpha (ER-alpha) signaling pathway (AID 743069; active = well fitted curve in the direction sought with a large enough effect in the signal ratio in the repeat runs, not every such curve was filed as active; the % refers to the signal ratio)
Summary of the method: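 Screening used a UAS-driven beta-lactamase reporter integrated into HEK293 cells expressing ER-alpha, stimulated with 17beta-estradiol alongside test compounds over 18 hr at 37C; signal came from LiveBLAzer B/G FRET fluorescence.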

[15] = qHTS assay to identify small molecule antagonists of the estrogen receptor alpha (ER-alpha) signaling pathway - cell viability counter screen (AID 743074; calls by dose curve; also: nearly all actives have a fitted effect of over 45% in size)
[16] = target: Estrogen receptor (Homo sapiens) (UniProt P03372); assay: qHTS assay to identify small molecule agonists of the estrogen receptor alpha (ER-alpha) signaling pathway (AID 743075; calls by dose curve)
[17] = target: Estrogen receptor (Homo sapiens) (UniProt P03372); assay: qHTS assay to identify small molecule agonists of the estrogen receptor alpha (ER-alpha) signaling pathway using the BG1 cell line (AID 743079); also: nearly all actives have a fitted effect of over 20% in size; also: potency is read from the fitted curve at half-maximal effect
[18] = qHTS assay to identify small molecule antagonists of the estrogen receptor alpha (ER-alpha) signaling pathway using the BG1 cell line (AID 743080; calls by dose curve;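 also: BG1 cells stimulated with 17beta-estradiol alongside compound; series mostly up to about 70 µM; nearly all actives have a fitted effect of over 25% in size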)
Summary of the method: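 BG1-Luc-4E2 cells (endogenous full-length ER-alpha, 4xERE luciferase) hormone-starved 5 days in charcoal-stripped FBS, plated 4,000/well for 24 h, then compound plus 17beta-estradiol for 21.5 h at 37 C; ONE-Glo luminescence read.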

[19] = qHTS assay to identify small molecule antagonists of the estrogen receptor alpha (ER-alpha) signaling pathway using the BG1 cell line - cell viability counter screen (AID 743081);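 also: compound given together with 17beta-estradiol as the ER stimulus; series mostly up to about 70 µM; nearly all actives have a fitted effect of over 45% in size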
[20] = target: Aromatase (Homo sapiens) (UniProt P11511); assay: qHTS assay to identify aromatase inhibitors (AID 743083)

Measured: Potency

Androgen receptor (Homo sapiens), sequence (P10275 whole entry, looked up): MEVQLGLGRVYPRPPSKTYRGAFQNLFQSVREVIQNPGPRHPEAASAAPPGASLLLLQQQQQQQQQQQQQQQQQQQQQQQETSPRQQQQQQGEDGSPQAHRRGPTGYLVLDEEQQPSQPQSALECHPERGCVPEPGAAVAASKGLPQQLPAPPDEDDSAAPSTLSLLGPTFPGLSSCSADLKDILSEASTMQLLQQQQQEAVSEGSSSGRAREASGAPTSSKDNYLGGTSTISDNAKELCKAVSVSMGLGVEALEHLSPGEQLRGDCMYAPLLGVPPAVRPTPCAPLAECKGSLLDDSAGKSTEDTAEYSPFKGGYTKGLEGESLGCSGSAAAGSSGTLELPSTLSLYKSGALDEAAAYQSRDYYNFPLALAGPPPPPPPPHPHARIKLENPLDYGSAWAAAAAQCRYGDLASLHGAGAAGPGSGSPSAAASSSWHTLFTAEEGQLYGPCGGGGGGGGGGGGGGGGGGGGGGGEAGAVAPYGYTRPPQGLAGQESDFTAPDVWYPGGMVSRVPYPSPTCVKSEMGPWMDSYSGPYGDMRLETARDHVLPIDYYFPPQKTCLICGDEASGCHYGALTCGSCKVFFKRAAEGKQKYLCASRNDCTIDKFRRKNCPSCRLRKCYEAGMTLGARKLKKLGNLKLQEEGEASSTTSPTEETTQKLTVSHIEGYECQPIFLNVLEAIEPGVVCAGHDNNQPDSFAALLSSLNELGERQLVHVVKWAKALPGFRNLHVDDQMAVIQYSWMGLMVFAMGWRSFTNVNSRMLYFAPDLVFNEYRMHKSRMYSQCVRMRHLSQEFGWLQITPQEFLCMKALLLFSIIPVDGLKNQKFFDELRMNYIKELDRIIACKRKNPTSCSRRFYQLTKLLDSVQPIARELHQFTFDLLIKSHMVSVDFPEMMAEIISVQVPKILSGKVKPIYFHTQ
Aromatase (Homo sapiens), sequence (P11511 whole entry, looked up): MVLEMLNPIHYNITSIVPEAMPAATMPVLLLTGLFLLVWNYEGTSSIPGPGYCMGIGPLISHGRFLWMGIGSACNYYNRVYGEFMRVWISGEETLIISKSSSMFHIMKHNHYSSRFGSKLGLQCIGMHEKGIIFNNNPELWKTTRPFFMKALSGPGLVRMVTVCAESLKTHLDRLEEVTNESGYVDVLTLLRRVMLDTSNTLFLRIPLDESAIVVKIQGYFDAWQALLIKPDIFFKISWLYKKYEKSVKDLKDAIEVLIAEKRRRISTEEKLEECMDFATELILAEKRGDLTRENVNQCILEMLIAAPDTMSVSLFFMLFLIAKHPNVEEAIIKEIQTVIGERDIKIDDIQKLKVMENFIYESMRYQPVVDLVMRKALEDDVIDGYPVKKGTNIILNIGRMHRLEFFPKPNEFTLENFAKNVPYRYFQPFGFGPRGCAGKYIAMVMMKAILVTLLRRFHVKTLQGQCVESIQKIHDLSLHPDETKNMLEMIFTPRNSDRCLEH
Estrogen receptor (Homo sapiens), sequence (P03372 whole entry, looked up): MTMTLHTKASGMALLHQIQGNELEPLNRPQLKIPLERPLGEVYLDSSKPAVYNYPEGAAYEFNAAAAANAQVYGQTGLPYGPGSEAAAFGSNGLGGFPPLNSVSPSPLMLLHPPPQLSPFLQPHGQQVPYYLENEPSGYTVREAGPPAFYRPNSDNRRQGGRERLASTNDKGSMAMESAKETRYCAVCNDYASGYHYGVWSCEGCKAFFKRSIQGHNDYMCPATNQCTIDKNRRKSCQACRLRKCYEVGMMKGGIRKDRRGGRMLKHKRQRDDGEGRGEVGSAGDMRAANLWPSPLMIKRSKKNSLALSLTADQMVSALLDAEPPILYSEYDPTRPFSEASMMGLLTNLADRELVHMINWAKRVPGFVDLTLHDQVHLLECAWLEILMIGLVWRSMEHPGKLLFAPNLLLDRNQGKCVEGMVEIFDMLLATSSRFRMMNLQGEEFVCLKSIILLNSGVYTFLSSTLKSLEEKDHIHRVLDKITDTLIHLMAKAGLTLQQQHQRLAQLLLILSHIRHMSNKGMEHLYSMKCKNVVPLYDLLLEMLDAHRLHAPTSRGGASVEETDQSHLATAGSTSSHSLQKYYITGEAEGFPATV

C=C(C)C(=O)OCCCCCCCC(C)C
inactive: all assays above

CCCCC(CC)COC(=O)c1ccccc1O (configuration not stated)
active: [17] 16.8 µM
not listed: [6] | [7] | [8] | [10]
inactive: all other assays above

Nc1ccc(S(=O)(=O)Nc2ccnn2-c2ccccc2)cc1
not listed: [6] | [7] | [8] | [10]
inactive: all other assays above

O=c1n(CCO)c(=O)n(CCO)c(=O)n1CCO
inactive and 61.1 µM (active): [3]
not listed: [6] | [7] | [8] | [10]
inactive: all other assays above

O=S(O)CO
active: [17] 26.6 µM
not listed: [7] | [12]
inactive: all other assays above

CC(=O)CC(C)C
not listed: [14] | [16] | [17] | [18] | [19] | [20]
inactive: all other assays above

NC(=O)Nc1ccccc1
not listed: [6] | [7] | [8] | [10]
inactive: all other assays above

O=[N+]([O-])c1ccc(F)cc1F
not listed: [6] | [7] | [8] | [10]
inactive: all other assays above

CCCCOCCOCCOCc1cc2c(cc1CCC)OCO2
active: [2] 24.6 µM | [4] 34.7 µM
not listed: [12] | [14] | [16] | [17] | [18]
inactive: all other assays above

CC1(C)C(O)C(C)(C)C1O (configuration not stated)
not listed: [7] | [18]
inactive: all other assays above

CC(C)(C)c1nnc(NS(=O)(=O)c2ccccc2)s1
not listed: [6] | [7] | [8] | [10]
inactive: all other assays above

CC(C)(O)C#CC(C)(C)O
not listed: [6] | [7] | [8] | [10]
inactive: all other assays above

NC(=O)COCCN1CCN(C(c2ccccc2)c2ccc(Cl)cc2)CC1 (configuration not stated)
active: [2] 33.5 µM | [3] 8.41 µM | [4] 26.6 µM | [11] 23.7 µM
not listed: [7] | [12] | [13]
inactive: all other assays above

CCCCNC(=O)NCCCC
not listed: [7] | [12] | [13]
inactive: all other assays above

CCCCC/C=C\CCC=O
not listed: [7] | [8] | [10]
inactive: all other assays above

CCn1ccnc1CC1COc2ccccc2O1 (configuration not stated)
inactive: all assays above

COc1ccc2c(c1)c(CC(=O)OCC(=O)O)c(C)n2C(=O)c1ccc(Cl)cc1
not listed: [7] | [14] | [16] | [17] | [18] | [19]
inactive: all other assays above

CCOC(C)(C)C
not listed: [6] | [7] | [8] | [10]
inactive: all other assays above

CC(C)(c1ccc(O)cc1)c1ccc(O)cc1
active: [2] 27.3 µM | [3] 67.8 µM and 50.4 µM | [4] 49.2 µM | [10] 59.2 µM | [12] 61.1 µM
not listed: [6] | [11] | [14] | [16] | [17] | [18]
inactive: all other assays above

CCSC(=O)N(CC(C)C)CC(C)C
inactive: all assays above

CCN1CCC[C@H]1CNC(=O)c1cc(S(N)(=O)=O)ccc1OC
not listed: [14] | [16] | [17] | [18]
inactive: all other assays above

CCCCCCCCCCCCCCCCC
active: [17] 61.1 µM
not listed: [6] | [7] | [8] | [10]
inactive: all other assays above

CC(C)(O)C(=O)c1ccccc1
not listed: [11] | [18]
inactive: all other assays above

CC(C)(CC(=O)O)C(=O)O
not listed: [11]
inactive: all other assays above

N=C(N)c1ccc2cc(OC(=O)c3ccc(N=C(N)N)cc3)ccc2c1
not listed: [6]
inactive: all other assays above

ClC(Cl)(Br)Br
inactive: all assays above

CC(C)CCCC(C)N (configuration not stated)
active: [17] 21.1 µM
not listed: [6] | [7] | [8] | [10]
inactive: all other assays above

OC1CCCCC1c1ccccc1 (configuration not stated)
not listed: [6]
inactive: all other assays above

CC(=O)OCC(CCn1cnc2cnc(N)nc21)COC(C)=O
not listed: [18]
inactive: all other assays above

COCCCOCCCOC
not listed: [6] | [7] | [8] | [10]
inactive: all other assays above

O=C(O)COc1nn(Cc2ccccc2)c2ccccc12
not listed: [7]
inactive: all other assays above

Cc1ccc(C#N)cc1
not listed: [6] | [7] | [8] | [10]
inactive: all other assays above

CCN1CCC[C@H]1CNC(=O)c1c(O)c(Cl)cc(Cl)c1OC
not listed: [6] | [7] | [8] | [10]
inactive: all other assays above

O=C1CC2CC1C1CCCC21 (configuration not stated)
active: [8] 54.5 µM
not listed: [11] | [14] | [17] | [18]
inactive: all other assays above
